Measurements as given in the supplement of paper PMC10849652.
Of roughly 7,900 targets only a part is listed; those with a hit were picked by preference. About 0.6% of all pairs of compound and target were hits. Unmarked numbers belong to inactive results.

How the values were obtained:
Experiment in all cases: log2 fold change, soluble protein after heating vs DMSO (PISA); higher = thermal stabilisation; K562 cells, 10 uM, 30 min; active = over 0.2 and 3.5 SD of the protein, either way, in both replicates (recomputed)
[1] = compound: C#Cc1cccc(Nc2ncnc3cc(OCCOC)c(OCCOC)cc23)c1 [erlotinib]
Procedure, shortened: (§1)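 Soluble protein was defined as the supernatant after 21,000xg for 90 min. It came from K562 cells at 2×10^6 cells/mL given 10 μM compound for 30 min, heated in aliquots for 3 min across 48°C-58°C, pooled, and extracted in PBS with 0.5% NP-40 at 4°C, and was quantified by TMTpro 16plex LC-MS/MS with equalised channel sums. Thermal stability against control samples, from duplicates, is reported as log2 fold change.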

[2] = compound: C/C(=N\NC(=O)C1=CC(=CC=C1)S(=O)(=O)N2CCOCC2)/C3=C(C=CC(=C3)Cl)O
Procedure, shortened: as §1

[3] = compound: C1=CC(=C(C=C1Cl)C2=NC3=NC=CN=C3C(=N2)NC4=CC=NC=C4)F
Procedure, shortened: as §1

[4] = compound: C1=CC(=CC=C1C2=NC3=C(N2)C=C(C=C3)C(=O)N)OC4=CC=C(C=C4)Cl
Procedure, shortened: as §1

[5] = compound: C1=CC2=C(C=CC(=C2)/C=C\3/C(=O)NC(=NCC4=CC=CS4)S3)N=C1
Procedure, shortened: as §1

[6] = compound: C1=CC2=NC=CN=C2C=C1/C=C/3\C(=O)NC(=O)S3
Procedure, shortened: as §1

[7] = compound: C1=CC=C(C=C1)C2=NC(=C(N2)C3=CC=NC=C3)C4=CC(=C(C=C4)Cl)O
Procedure, shortened: as §1

[8] = compound: C1=CC=C2C(=C1)C3=NNC4=CC=CC(=C43)C2=O
Procedure, shortened: as §1

[9] = compound: C1CCN(C1)C(=O)NC2=CC=CC(=C2)NC3=NC=C(C(=N3)NCCC4=CN=CN4)Br
Procedure, shortened: as §1

[10] = compound: C1CN(CCC1(CC2=CC=C(C=C2)Cl)N)C3=NC=NC4=C3C=CN4
Procedure, shortened: as §1

Chain of UniProt Q3B7T1 (Q3B7T1 whole entry, looked up): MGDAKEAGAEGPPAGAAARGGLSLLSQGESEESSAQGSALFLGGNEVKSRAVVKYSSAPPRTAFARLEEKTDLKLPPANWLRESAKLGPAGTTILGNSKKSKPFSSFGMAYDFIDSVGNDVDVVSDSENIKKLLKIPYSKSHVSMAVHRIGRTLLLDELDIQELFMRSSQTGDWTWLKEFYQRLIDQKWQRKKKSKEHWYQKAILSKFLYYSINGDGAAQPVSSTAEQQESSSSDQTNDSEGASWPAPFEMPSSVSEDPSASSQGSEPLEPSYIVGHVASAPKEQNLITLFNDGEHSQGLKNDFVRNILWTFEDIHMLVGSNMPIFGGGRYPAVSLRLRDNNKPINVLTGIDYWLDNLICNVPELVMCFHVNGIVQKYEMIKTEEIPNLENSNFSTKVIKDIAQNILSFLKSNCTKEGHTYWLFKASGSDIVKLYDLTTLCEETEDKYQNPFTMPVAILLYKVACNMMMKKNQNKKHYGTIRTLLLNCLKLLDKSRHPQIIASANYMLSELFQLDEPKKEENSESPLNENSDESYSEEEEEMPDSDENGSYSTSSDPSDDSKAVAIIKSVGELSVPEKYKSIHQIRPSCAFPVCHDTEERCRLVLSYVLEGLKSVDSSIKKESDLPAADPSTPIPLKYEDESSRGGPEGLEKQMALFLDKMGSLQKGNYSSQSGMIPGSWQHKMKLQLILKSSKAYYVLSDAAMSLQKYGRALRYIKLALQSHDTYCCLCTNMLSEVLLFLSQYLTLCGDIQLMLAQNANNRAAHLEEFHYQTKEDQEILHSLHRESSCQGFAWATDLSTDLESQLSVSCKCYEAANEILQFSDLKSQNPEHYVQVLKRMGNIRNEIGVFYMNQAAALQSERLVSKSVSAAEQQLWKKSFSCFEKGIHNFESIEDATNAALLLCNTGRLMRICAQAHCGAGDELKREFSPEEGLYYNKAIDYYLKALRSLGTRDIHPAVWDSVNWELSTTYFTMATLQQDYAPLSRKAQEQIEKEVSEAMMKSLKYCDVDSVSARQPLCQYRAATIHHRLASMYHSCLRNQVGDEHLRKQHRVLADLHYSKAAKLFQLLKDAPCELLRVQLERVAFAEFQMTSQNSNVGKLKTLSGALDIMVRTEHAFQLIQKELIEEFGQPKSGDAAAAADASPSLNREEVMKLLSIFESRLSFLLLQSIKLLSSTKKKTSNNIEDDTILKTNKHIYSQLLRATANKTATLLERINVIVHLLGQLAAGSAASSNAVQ
Chain of UniProt Q86YN1 (Q86YN1 whole entry, looked up): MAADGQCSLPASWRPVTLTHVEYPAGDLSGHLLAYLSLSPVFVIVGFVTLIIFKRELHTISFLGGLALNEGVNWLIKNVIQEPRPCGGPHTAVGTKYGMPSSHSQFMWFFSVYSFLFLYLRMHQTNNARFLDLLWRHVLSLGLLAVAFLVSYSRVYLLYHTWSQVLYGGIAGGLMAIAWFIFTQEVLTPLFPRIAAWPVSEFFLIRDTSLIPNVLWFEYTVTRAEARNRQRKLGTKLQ
Chain of UniProt P25774 (P25774 whole entry, looked up): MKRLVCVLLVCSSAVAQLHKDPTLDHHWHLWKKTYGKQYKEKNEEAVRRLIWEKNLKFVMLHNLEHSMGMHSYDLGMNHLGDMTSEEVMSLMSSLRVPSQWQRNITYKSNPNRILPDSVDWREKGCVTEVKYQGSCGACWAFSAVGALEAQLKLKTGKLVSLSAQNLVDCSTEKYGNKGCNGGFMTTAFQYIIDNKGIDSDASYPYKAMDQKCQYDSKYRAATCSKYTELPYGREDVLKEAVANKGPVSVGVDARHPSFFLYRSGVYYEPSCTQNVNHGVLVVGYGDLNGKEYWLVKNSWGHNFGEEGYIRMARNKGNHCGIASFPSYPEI
Chain of UniProt P29692 (P29692 whole entry, looked up): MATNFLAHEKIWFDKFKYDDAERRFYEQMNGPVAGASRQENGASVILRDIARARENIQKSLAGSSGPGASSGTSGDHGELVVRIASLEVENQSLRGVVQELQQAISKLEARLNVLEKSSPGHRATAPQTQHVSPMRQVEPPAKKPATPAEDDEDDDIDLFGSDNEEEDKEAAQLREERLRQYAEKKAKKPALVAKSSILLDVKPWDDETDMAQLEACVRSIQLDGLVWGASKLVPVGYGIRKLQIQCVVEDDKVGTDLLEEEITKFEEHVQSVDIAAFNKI
Chain of UniProt Q13948 (Q13948 whole entry, looked up): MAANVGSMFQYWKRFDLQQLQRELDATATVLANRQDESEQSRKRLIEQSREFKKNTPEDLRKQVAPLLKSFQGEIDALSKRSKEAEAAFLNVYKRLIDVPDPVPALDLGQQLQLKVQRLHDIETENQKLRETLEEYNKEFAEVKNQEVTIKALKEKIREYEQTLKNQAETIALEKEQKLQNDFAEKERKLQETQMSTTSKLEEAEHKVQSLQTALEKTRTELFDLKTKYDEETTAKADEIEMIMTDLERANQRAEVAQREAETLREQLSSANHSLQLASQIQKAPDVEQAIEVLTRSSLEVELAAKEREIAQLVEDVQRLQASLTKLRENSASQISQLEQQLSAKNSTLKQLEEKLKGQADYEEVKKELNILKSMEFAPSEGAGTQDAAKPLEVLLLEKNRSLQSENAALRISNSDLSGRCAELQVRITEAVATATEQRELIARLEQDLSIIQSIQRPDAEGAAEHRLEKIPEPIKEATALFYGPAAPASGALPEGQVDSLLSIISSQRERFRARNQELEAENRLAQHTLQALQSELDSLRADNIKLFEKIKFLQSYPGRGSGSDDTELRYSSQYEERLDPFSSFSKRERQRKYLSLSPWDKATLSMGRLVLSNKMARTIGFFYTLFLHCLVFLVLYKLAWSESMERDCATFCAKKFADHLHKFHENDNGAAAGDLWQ
Chain of UniProt Q92556 (Q92556 whole entry, looked up): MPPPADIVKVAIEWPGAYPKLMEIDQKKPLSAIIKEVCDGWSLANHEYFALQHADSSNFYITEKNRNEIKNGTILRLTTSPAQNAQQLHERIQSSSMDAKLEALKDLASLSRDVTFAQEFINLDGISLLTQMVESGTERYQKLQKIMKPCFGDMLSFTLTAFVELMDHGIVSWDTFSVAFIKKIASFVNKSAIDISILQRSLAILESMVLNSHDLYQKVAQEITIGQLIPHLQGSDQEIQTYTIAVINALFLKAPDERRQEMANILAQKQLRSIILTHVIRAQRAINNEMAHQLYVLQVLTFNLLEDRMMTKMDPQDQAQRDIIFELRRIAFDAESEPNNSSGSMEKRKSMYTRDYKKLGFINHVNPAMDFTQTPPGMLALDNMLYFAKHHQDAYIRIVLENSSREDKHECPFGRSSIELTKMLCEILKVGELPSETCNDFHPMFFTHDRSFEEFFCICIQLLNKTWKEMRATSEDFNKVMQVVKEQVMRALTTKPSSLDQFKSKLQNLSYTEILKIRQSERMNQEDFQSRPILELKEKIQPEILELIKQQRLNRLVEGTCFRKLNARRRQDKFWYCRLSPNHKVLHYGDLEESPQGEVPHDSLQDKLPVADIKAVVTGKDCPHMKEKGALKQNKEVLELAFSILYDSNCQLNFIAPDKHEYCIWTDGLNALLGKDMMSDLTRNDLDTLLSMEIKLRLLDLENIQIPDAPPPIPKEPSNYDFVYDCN
Chain of UniProt Q4LDG9 (Q4LDG9 whole entry, looked up): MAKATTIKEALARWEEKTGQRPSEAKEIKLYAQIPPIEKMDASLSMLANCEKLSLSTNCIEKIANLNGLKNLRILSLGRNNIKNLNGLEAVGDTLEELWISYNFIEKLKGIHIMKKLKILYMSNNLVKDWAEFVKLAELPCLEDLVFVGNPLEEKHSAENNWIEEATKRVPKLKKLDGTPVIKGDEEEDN
Chain of UniProt Q07973 (Q07973 whole entry, looked up): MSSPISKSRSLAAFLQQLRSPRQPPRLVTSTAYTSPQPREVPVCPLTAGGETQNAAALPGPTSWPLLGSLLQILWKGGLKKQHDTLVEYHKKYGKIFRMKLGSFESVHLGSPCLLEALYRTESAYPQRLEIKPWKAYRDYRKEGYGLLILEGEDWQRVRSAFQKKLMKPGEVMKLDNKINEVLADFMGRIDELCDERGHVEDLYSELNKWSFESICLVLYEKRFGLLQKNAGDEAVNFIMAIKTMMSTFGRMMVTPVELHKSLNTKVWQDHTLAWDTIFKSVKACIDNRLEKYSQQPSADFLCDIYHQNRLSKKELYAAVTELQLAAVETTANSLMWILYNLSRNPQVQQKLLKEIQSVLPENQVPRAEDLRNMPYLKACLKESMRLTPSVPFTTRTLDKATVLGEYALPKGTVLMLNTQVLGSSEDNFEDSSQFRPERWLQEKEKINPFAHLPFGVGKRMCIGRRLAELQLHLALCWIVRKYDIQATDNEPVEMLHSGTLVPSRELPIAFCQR
Chain of UniProt O00418 (O00418 whole entry, looked up): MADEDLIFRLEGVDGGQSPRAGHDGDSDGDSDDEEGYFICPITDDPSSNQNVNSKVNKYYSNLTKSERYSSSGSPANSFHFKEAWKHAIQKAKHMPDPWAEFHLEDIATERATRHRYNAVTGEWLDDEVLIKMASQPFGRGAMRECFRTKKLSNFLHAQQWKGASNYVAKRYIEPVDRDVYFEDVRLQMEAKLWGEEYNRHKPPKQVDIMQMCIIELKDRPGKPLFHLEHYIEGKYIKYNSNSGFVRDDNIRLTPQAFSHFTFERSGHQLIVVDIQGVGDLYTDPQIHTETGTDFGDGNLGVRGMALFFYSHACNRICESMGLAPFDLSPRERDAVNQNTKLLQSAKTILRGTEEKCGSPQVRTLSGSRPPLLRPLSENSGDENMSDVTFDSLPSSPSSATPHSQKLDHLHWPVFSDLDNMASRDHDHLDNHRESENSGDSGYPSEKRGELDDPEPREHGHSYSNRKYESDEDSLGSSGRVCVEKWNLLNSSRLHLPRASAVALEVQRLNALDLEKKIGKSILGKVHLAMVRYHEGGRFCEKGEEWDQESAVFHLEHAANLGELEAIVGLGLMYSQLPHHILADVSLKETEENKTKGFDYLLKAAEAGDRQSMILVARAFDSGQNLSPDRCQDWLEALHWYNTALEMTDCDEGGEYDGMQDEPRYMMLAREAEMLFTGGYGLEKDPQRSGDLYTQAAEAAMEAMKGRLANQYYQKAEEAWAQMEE

Target | log2 fold change [1] | log2 fold change [2] | log2 fold change [3] | log2 fold change [4] | log2 fold change [5] | log2 fold change [6] | log2 fold change [7] | log2 fold change [8] | log2 fold change [9] | log2 fold change [10]
CYBA (UniProt P13498) | -0.075 | 0.096 | -0.005 | 0.025 | 0.042 | 0.032 | 0.03 | -0.072 | -0.012 | -0.005
ELF1 (UniProt P32519) | -0.016 | -0.052 | 0.068 | 0.028 | -0.003 | – | 0.082 | -0.091 | 0.013 | -0.092
CTNNB1 (UniProt P35222) | -0.035 | 0.062 | -0.033 | 0.025 | 0.092 | 0.108 | 0.036 | -0.01 | -0.002 | -0.032
DPYSL2 (UniProt Q16555) | -0.02 | -0.104 | 0.099 | 0.072 | 0.074 | 0.003 | – | 0.055 | -0.044 | 0.14
DSN1 (UniProt Q9H410) | 0.07 | 0.042 | -0.002 | 0.024 | -0.019 | -0.009 | -0.018 | 0.006 | 0.004 | -0.091
DOLPP1 (UniProt Q86YN1) | 0.049 | 0.039 | – | 0.009 | -0.165 | 0.074 | 0.17 | 0.011 | -0.088 | 0.001
CUX1 isoform 2 (UniProt Q13948) | -0.025 | 0.017 | 0.012 | 0.036 | 0.014 | -0.031 | -0.043 | 0.009 | -0.009 | -0.031
EIF2AK1 (UniProt Q9BQI3) | -0.002 | 0.006 | -0.042 | 0 | -0.029 | -0.114 | -0.029 | 0.021 | -0.007 | 0.012
EDRF1 (UniProt Q3B7T1) | 0.066 | – | -0.038 | -0.119 | – | -0.017 | -0.033 | – | – | –
DENND1A isoform 6 (UniProt Q8TEH3) | – | – | – | – | – | -0.328 | – | – | -0.315 | -0.034
DOP1A (UniProt Q5JWR5) | 0.177 | – | 0.009 | -0.152 | – | 0.035 | – | – | – | –
CTNNBL1 (UniProt Q8WYA6) | – | – | – | – | – | -0.032 | – | – | – | –
EID1 (UniProt Q9Y6B2) | -0.17 | – | -0.425 | 0.137 | – | – | – | – | 0.092 | 0.029
CWF19L2 (UniProt Q2TBE0) | 0.004 | 0.056 | – | 0.038 | 0.03 | – | -0.132 | -0.014 | 0.017 | -0.04
FAM160A2 isoform 2 (UniProt Q8N612) | – | – | 0.2 | – | – | -0.012 | -0.134 | – | -0.071 | 0.027
ENTR1 (UniProt Q96C92) | -0.015 | – | – | 0.043 | – | – | – | – | – | –
FAM193B (UniProt Q96PV7) | – | -0.127 | -0.311 | – | -0.085 | 0.068 | – | -0.101 | -0.133 | -0.483
ENTPD7 (UniProt Q9NQZ7) | 0.096 | – | -0.028 | -0.181 | – | 0.063 | – | – | -0.042 | 0.037
DNAH10 (UniProt Q8IVF4) | 0.325 | – | 0.251 | -0.187 | – | -0.054 | – | – | -0.052 | 0.137
DNM2 isoform 4 (UniProt P50570) | 0.042 | – | 0.084 | -0.128 | – | 0.261 | -0.008 | – | – | –
EIF4G3 isoform 3 (UniProt O43432) | 0.047 | 0.01 | – | -0.083 | 0.041 | -0.046 | -0.028 | 0.071 | -0.049 | -0.125
EPHX2 (UniProt E5RI53) | – | – | 0.037 | – | – | -0.082 | – | – | – | –
DCP2 (UniProt Q8IU60) | – | 0.176 | -0.117 | – | -0.118 | – | 0.021 | -0.073 | -0.134 | -0.064
EHBP1 (UniProt Q8NDI1) | – | -0.012 | – | – | 0.086 | – | – | 0.095 | -0.132 | 0.033

Target | log2 fold change [1] | log2 fold change [2] | log2 fold change [3] | log2 fold change [4] | log2 fold change [5] | log2 fold change [6] | log2 fold change [7] | log2 fold change [8] | log2 fold change [9] | log2 fold change [10]
FADS1 (UniProt F5GYH4) | – | – | – | – | – | 0.155 | – | – | 0.057 | 0.002
DDB1 isoform 2 (UniProt Q16531) | – | – | 0.017 | – | – | 0.205 | – | – | – | –
EIF4G1 (UniProt Q04637) | – | 0.171 | – | – | 0.018 | – | – | -0.356 | -0.301 | -0.425
DCAF4 (UniProt Q8WV16) | – | – | 0.009 | – | – | – | -0.15 | – | – | –
DNAH5 (UniProt Q8TE73) | 0.014 | – | 0.036 | 0.001 | – | -0.005 | -0.067 | – | 0.084 | 0.095
FAM118A (UniProt Q9NWS6) | – | 0.005 | 0.098 | – | 0.083 | 0.089 | -0.365 | 0.212 | 0.084 | 0.078
DAXX (UniProt Q9UER7) | 0.212 | -0.662 (active) | – | 0.037 | 0.072 | 0.012 | 0.055 | 0.009 | -0.148 | 0.224
EEF1D isoform 3 (UniProt P29692) | -0.009 | – | – | 0.009 | – | – | – | – | -0.16 | -0.087
DHPS (UniProt M0R1T2) | – | – | – | – | – | 0.099 | – | – | – | –
ELMO1 (UniProt Q92556) | 0.111 | – | -0.079 | -0.001 | – | 0.037 | -0.308 | – | – | –
ERF (UniProt P50548) | -0.448 | – | 0.127 | -0.036 | – | – | – | – | 0.058 | 0.13
CTSS (UniProt P25774) | – | – | – | – | – | – | -0.215 | – | 0.144 | 0.545
DDX46, A0A0C4DG89 | – | – | 0.174 | – | – | – | – | – | – | –
DHRS13 (UniProt Q6UX07) | 0.014 | 0.043 | – | -0.006 | 0.037 | – | 0.073 | 0.047 | -0.009 | 0.065
DNAL1 (UniProt Q4LDG9) | – | -0.034 | 0.053 | – | -0.07 | -0.654 (active) | -0.113 | 0.091 | – | –
EPHB4 (UniProt P54760) | – | – | – | – | – | – | -0.151 | – | – | –
FAM135A (UniProt Q9P2D6) | 0.033 | – | 0.07 | -0.116 | – | – | – | – | – | –
DLK1 (UniProt P80370) | – | – | 0.028 | – | – | – | – | – | – | –
DNAJB1 (UniProt M0R128) | – | – | – | – | – | -0.105 | – | – | 0.142 | 0.133
DNAJC24 (UniProt Q6P3W2) | -0.114 | – | 0.123 | 0.062 | – | -0.053 | -0.084 | – | -0.047 | -0.158
F2RL3 (UniProt Q96RI0) | -0.056 | 0.026 | – | -0.083 | 0.039 | – | -0.052 | -0.12 | -0.161 | 0.065
DERPC (UniProt P0CG12) | 0.197 | – | – | -0.346 | – | 0.078 | -0.034 | – | – | –
EEF2K (UniProt O00418) | -0.064 | – | -0.137 | -0.024 | – | – | 0.027 | – | – | –
CYP24A1 (UniProt Q07973) | -0.042 | -0.796 (active) | – | -0.072 | 0.015 | -0.13 | 0.091 | -0.057 | 0.179 | 0.046
